# Records with an inconclusive call do not appear. Activity calls are given as the source filed them. Rule for the calls: active = hit-call score of the fitted dose curve at least 0.9, where 1 is the maximum; inconclusive = response in the unintended direction; inactive = score below 0.9.
# Columns and labels:
# [1] = target: Cellular tumor antigen p53 (Homo sapiens) (UniProt P04637); assay: TOX21_p53_BLA_p2_ratio: Tox21 HCT-116 p53 Agonism Beta-lactamase Assay, Ratio, Phase 2 (AID 2283592)
# Method in brief: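 Cleaved-to-uncleaved substrate ratio (460 vs 530 nm) measured in HCT116 cells with an inducible beta-lactamase reporter linked to p53 activity. Compounds incubated 16 h at 37C before 2 h room-temperature CCF4-AM loading.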
# [2] = TOX21_p53_BLA_p3_viability: Viability Assessment in the Tox21 HCT-116 p53 Agonism Beta-lactamase Assay, Phase 3 (AID 2283593);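 note: cells exposed to compound for 16 h before reading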
# Method in brief: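 HCT-116 cells (4000/well) rested 5 h at 37C, then got DMSO compounds by pin tool (217-fold dilution) for 16 h at 37C, 5% CO2. After the bla read, CellTiter-Glo was added and luminescence read at 30 min, room temperature.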
# [3] = target: Cellular tumor antigen p53 (Homo sapiens) (UniProt P04637); assay: TOX21_p53_BLA_p3_ratio: Tox21 HCT-116 p53 Agonism Beta-lactamase Assay, Ratio, Phase 3 (AID 2283596)
# Method in brief: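 Cells were seeded at 4000/well, rested 5 h at 37C, then dosed with DMSO compound solutions (217-fold dilution) for 16 h. CCF4-AM substrate was loaded for 2 h at room temperature, and the 460/530 nm emission ratio was fitted for gain of signal versus DMSO.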
# [4] = TOX21_p53_BLA_p4_viability: Viability Assessment in the Tox21 HCT-116 p53 Agonism Beta-lactamase Assay, Phase 4 (AID 2283597);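 note: hits lower the luminescence signal meaning cytotoxicity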
# Method in brief: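 Viability is taken as cellular ATP: after 16 h compound exposure of HCT116 cells and a 2 h room-temperature CCF4-AM substrate step, CellTiter-Glo reagent is added and luminescence is measured 30 min later.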
# [5] = TOX21_p53_BLA_p5_viability: Viability Assessment in the Tox21 HCT-116 p53 Agonism Beta-lactamase Assay, Phase 5 (AID 2283600)
# Method in brief: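 Viability is taken from cellular ATP content, measured by luciferase luminescence in the same wells after the beta-lactamase ratio read. Cells are seeded at 4000 per well and exposed to DMSO-dissolved compounds, diluted 217-fold, for 16 h.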
# [6] = target: Cellular tumor antigen p53 (Homo sapiens) (UniProt P04637); assay: TOX21_p53_BLA_p4_ratio: Tox21 HCT-116 p53 Agonism Beta-lactamase Assay, Ratio, Phase 4 (AID 2283601)
# Method in brief: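 HCT116 cells carrying an inducible beta-lactamase reporter were plated at 4000 cells/well, rested 5 h, then exposed to compounds in DMSO (217-fold dilution) for 16 h at 37C. CCF4-AM substrate was loaded 2 h at room temperature; 460/530 nm emission ratio scored gain-of-signal versus DMSO.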
# [7] = target: Cellular tumor antigen p53 (Homo sapiens) (UniProt P04637); assay: TOX21_p53_BLA_p5_ratio: Tox21 HCT-116 p53 Agonism Beta-lactamase Assay, Ratio, Phase 5 (AID 2283599)
# Method in brief: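 HCT-116 cells carrying a p53-inducible beta-lactamase reporter were seeded at 4000 cells/well and dosed after 5 h with compound in DMSO (217-fold dilution). After 16 h at 37C, CCF4-AM substrate was added for 2 h, and the 460/530 nm emission ratio was scored as gain-of-signal versus DMSO.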
# Cellular tumor antigen p53 (Homo sapiens), sequence (P04637 whole entry, looked up): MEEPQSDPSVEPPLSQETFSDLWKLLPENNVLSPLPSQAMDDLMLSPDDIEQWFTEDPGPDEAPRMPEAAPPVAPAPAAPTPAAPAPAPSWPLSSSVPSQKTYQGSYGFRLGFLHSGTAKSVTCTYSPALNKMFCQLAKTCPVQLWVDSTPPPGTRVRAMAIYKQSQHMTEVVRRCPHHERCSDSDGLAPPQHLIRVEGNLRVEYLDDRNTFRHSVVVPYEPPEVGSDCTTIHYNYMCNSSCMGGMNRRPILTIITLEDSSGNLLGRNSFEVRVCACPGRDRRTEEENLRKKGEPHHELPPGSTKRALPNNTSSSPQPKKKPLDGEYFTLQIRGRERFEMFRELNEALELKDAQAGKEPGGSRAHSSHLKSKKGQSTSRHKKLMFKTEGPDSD
structure (smiles),measurement,setting,value
Clc1cc(Cl)cc(Cl)c1,outcome,[1],inactive
same,outcome,[2],inactive
same,outcome,[3],inactive
same,outcome,[4],inactive
same,outcome,[5],inactive
same,outcome,[6],inactive
CN1C(=O)CN2CCc3ccccc3C2c2cc(Cl)ccc21 (stereo not given),AC50,[1],35.6 µM (active)
same,outcome,[2],inactive
same,AC50,[3],39.8 µM (active)
same,outcome,[4],inactive
same,AC50,[7],22.8 µM (active)
same,AC50,[6],33.8 µM (active)
CCCCCCCCS,outcome,[1],inactive
same,outcome,[2],inactive
same,outcome,[3],inactive
same,outcome,[4],inactive
same,outcome,[7],inactive
same,outcome,[6],inactive
CO[C@@H]1[C@@H](OC(N)=O)[C@@H](O)[C@H](Oc2ccc3c(O)c(NC(=O)c4ccc(O)c(CC=C(C)C)c4)c(=O)oc3c2C)OC1(C)C,outcome,[1],inactive
same,outcome,[2],inactive
same,outcome,[3],inactive
same,outcome,[4],inactive
same,outcome,[5],inactive
COc1ccccc1C=CC=O,outcome,[1],inactive
same,outcome,[2],inactive
same,outcome,[3],inactive
same,outcome,[4],inactive
same,outcome,[7],inactive
same,outcome,[6],inactive
N[C@@H](Cc1cc(I)c(O)c(I)c1)C(=O)O,outcome,[1],inactive
same,outcome,[2],inactive
same,outcome,[3],inactive
same,outcome,[4],inactive
same,outcome,[7],inactive
same,outcome,[6],inactive
O=S(=O)(O)CCCS(=O)(=O)O,outcome,[1],inactive
same,outcome,[2],inactive
same,outcome,[3],inactive
same,outcome,[4],inactive
same,outcome,[7],inactive
same,outcome,[6],inactive
O=C(O)Cc1nn(Cc2ccc(Br)cc2F)c(=O)c2ccccc12,outcome,[1],inactive
same,outcome,[2],inactive
same,outcome,[3],inactive
same,outcome,[7],inactive
same,outcome,[5],inactive
same,outcome,[6],inactive
CCOC(=O)c1ccccc1O,outcome,[1],inactive
same,outcome,[2],inactive
same,outcome,[3],inactive
same,outcome,[7],inactive
same,outcome,[5],inactive
C=C[C@]1(C)C[C@@H](OC(=O)CO)[C@]2(C)[C@H](C)CC[C@]3(CCC(=O)[C@H]32)[C@@H](C)[C@@H]1O,outcome,[1],inactive
same,outcome,[2],inactive
same,outcome,[3],inactive
same,outcome,[4],inactive
same,outcome,[6],inactive
O=P(O)(O)OP(=O)(O)O,outcome,[1],inactive
same,outcome,[2],inactive
same,outcome,[3],inactive
same,outcome,[4],inactive
same,outcome,[5],inactive
same,outcome,[6],inactive
CCCCCCCCCCCCCCN(C)C,outcome,[1],inactive
same,outcome,[2],inactive
same,outcome,[3],inactive
same,outcome,[7],inactive
Cc1cc(O)c2c(c1)C(=O)c1cccc(O)c1C2=O,outcome,[1],inactive
same,outcome,[2],inactive
same,outcome,[3],inactive
same,outcome,[7],inactive
same,outcome,[5],inactive
same,outcome,[6],inactive
O=C(O)c1c2ccccc2cc2ccccc12,outcome,[1],inactive
same,outcome,[2],inactive
same,outcome,[3],inactive
same,outcome,[4],inactive
same,outcome,[5],inactive
same,outcome,[6],inactive
CC[C@H](C)[C@H](N)C(=O)O,outcome,[1],inactive
same,outcome,[2],inactive
same,outcome,[3],inactive
same,outcome,[7],inactive
CCCCCCCCOCCC#N,outcome,[1],inactive
same,outcome,[2],inactive
same,outcome,[3],inactive
same,outcome,[7],inactive
same,outcome,[5],inactive
CCCCNc1ccc(C(=O)OCCN(C)C)cc1,outcome,[1],inactive
same,outcome,[2],inactive
same,outcome,[3],inactive
same,outcome,[7],inactive
same,outcome,[5],inactive
same,outcome,[6],inactive
O=C(Cn1cnnn1)N[C@@H]1C(=O)N2C(C(=O)O)=C(CSc3nncs3)CS[C@H]12,outcome,[1],inactive
same,outcome,[2],inactive
same,outcome,[3],inactive
same,outcome,[7],inactive
same,outcome,[5],inactive
COCC(C)OC(C)=O (stereo not given),outcome,[1],inactive
same,outcome,[2],inactive
same,outcome,[3],inactive
same,outcome,[7],inactive
same,outcome,[5],inactive
CC(=O)Oc1c(C)cc(OCC(O)CNC(C)C)c(C)c1C (stereo not given),outcome,[1],inactive
same,outcome,[2],inactive
same,outcome,[3],inactive
same,outcome,[4],inactive
same,outcome,[6],inactive
CC(=O)OCC1=C(C(=O)O)N2C(=O)[C@@H](NC(=O)Cc3cccs3)[C@H]2SC1,outcome,[1],inactive
same,outcome,[2],inactive
same,outcome,[3],inactive
same,outcome,[7],inactive
same,outcome,[5],inactive
same,outcome,[6],inactive
COc1ccccc1OC(=O)Oc1ccccc1OC,outcome,[1],inactive
same,outcome,[2],inactive
same,outcome,[3],inactive
same,outcome,[4],inactive
same,outcome,[6],inactive

# Source: PubChem BioAssay (EPA / NIEHS)
